# High-throughput results: PubChem BioAssay, several laboratories
# In the library only some 9.1% were active in any assay of this set; here they are far more common.
# D1 mod: D1 dopamine receptor (human) allosteric modulation; HEK293 D1, CRE-luciferase, dopamine EC30 potentiation; actives deviate in either direction; B-score at 10 µM; actives 5.9% (n = 58,000); AID 641;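 active = luminescence count or its row- and column-corrected plate score outside the 99.7% band of the plate's sample wells, on either side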
# M1 agonist: M1 muscarinic receptor agonism. CHO-M1 cells, Fluo-4 calcium fluorescence, agonist mode; active compounds read high. B-score at 10 µM. actives 3% (n = 64,000). AID 626;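 active = fluorescence rise, raw or as B-score row- and column-corrected plate score, outside the 99.7% band of its plate's samples, either direction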
# M1 antagonist: antagonists of rat M1 muscarinic receptor. CHO-M1 cells, Fluo-4 calcium, ACh EC80 antagonist mode; active compounds read low. B-score at 10 µM. actives 3.4% (n = 64,000). AID 628;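 active = calcium fluorescence response, raw or row-and-column corrected B-score, differing from the plate sample mean either way at a set confidence level, mostly lower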
# Target sequence (P08482 whole entry, looked up): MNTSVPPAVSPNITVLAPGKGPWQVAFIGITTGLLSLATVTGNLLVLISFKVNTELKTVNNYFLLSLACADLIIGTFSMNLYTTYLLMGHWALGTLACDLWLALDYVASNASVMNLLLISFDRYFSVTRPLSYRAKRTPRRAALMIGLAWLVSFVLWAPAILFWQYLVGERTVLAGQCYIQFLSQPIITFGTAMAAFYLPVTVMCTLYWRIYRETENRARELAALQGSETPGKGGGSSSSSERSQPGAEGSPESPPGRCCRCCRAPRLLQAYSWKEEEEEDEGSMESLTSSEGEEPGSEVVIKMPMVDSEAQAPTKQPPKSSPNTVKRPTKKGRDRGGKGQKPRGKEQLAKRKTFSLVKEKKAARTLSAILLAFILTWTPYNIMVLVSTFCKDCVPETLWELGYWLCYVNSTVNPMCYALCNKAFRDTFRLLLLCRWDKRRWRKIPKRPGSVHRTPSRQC
# Htt clearance: compounds clearing mutant huntingtin protein. inhibition, % at 1.5 µM. actives 0.42% (n = 47,000). AID 853. HeLa Exon1htt(103Q)mCFP, aggregate imaging; zero = plate's median compound well;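 active = inhibition of aggregate fluorescence above about 70%, also judged a hit by eye on the cell image, limit read from the data, passing the limit was not always enough; inconclusive = no rule stated for this call; inactive = not judged a hit on image review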;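 note: cells exposed to compound for three days before fixation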
# * marks the source's active call; other numbers are inactive results; ? = inconclusive; · = not tested or not shown.
SMILES,D1 mod,M1 agonist,M1 antagonist,Htt clearance
O=c1cc(CSc2ccc(S(=O)(=O)N3CCCCC3)cn2)nc2sccn12,-4.52*,0.742,0.889,-11.4
Cc1ccc(S(=O)(=O)N2CCC[C@H]2C(=O)OC(C)C(=O)Nc2ncc(Cl)cc2Cl)cc1 (some centres not stated),·,·,·,43.7
COc1ccc(C(=O)N(CN2CCCC2=O)c2nccs2)cc1OC,·,-0.468,0.0061,-142.8
O=C(CCS(=O)(=O)Cc1ccccc1)NCC1CCCO1 (configuration not stated),-0.626,0.536,0,·
Cc1nn2c(-c3ccccc3)nnc2c2ccccc12,1.1,0.343,2.05*,?
C=CCSc1nnc(-c2ccc(Cl)cc2Cl)o1,-1.42,0.785,-0.16,21.7
O=C(Nc1nc2cc3c(cc2s1)OCO3)C1=COCCO1,-8.33*,-0.25,-0.616,·
O=C(OCCN1CCOCC1)C(c1ccccc1)c1ccccc1,0.219,-0.139,-0.534,·
CC(=O)c1cccc(NC(=O)NC2CCCCC2)c1,-0.104,-0.0683,-0.0603,22.9
O=C(Nc1nnc(CCN2CCOCC2)s1)C1CCCCC1,-0.582,-0.00755,0.0239,49.8
CCn1c2ccccc2c2cc(NC(=O)CSc3nnc(-c4ccccc4OC)n3N)ccc21,0.196,0.987,0.592,75.7*
Cc1csc(NC(=O)c2cccc(S(=O)(=O)N3CCCCC3)c2)n1,0.6,0.0094,0.274,-29.4
Clc1ccc(-c2nc(-c3ccccn3)no2)cc1Cl,-5.55*,-1.07,-0.161,·
COc1ccccc1NC=C1C(=O)OC2(CCCCC2)OC1=O,-6.87*,0.306,0.553,·
CCCC(=O)Nc1ccc2oc(-c3ccc(OC)c(Br)c3)nc2c1,-2.59*,0.0888,0.00901,·
COCCCNC(=O)c1ccc(Cn2c(=O)[nH]c3ccccc3c2=O)cc1,0.668,-0.0408,0.662,·
O=C(C1CC(c2ccccc2O)=NO1)N1CCCCC1 (configuration not stated),·,·,·,9.9
Cc1cccc(C(=O)N=c2c(C#N)cc3c(=O)n4cccc(C)c4nc3n2Cc2ccco2)c1,·,·,·,-25.5
COc1cc(OC)nc(NC(=O)CS(=O)(=O)c2ccccc2)n1,-0.056,-0.36,-0.0196,·
COCCn1c(NCc2ccc(C)cc2)nc2c1c(=O)[nH]c(=O)n2C,-3.34*,0.319,0.0516,·
Fc1ccc(-c2cnc[nH]2)cc1,-0.945,-0.0398,1.94*,·
COC(=O)Cc1cc(=O)[nH]c(Nc2nc3ccccc3o2)n1,1.32,1.86,-0.121,75.1*
CCCCCc1ccc(CC(=O)Nn2c(C)nc3ccccc3c2=O)cc1,·,·,·,47.4
C#CCOC(=O)c1ccccc1C(=O)n1nnc2ccccc21,-0.52,-2.27*,0.34,·
COc1cc(S(=O)(=O)N2CCCCC2)ccc1NC=O,-4.25*,-0.357,0.435,·
SMILES,D1 mod,M1 agonist,M1 antagonist,Htt clearance
Cc1ccc(-n2nnc3c(SCC(=O)N4CCN(c5ccccc5)CC4)ncnc32)cc1,·,-0.00167,-0.373,-15.7
C=CCc1ccccc1OCC(CN1CCCCC1)OC(C)=O (configuration not stated),-4.5*,-1.08,1.31,·
Cc1cc(NC(=O)c2cnn3cccnc23)no1,-0.624,0.0695,0.809*,·
C=CCc1c(C)c(C#N)c2nc3ccccc3n2c1N1CCN(C)CC1,15.6*,-0.0416,1.08,·
CCOc1ccc(S(=O)(=O)NCc2ccncc2)cc1,·,·,·,13.2
O=C(Nc1nnc(-c2ccco2)s1)c1ccccc1,-4.51*,-0.0191,-0.354,·
O=C(NC1CCCCC1)c1nc2c(nnn2Cc2ccccc2Cl)c(=O)[nH]1,1.89,1.91,0.656,73.7*
CCc1ccc(S(=O)(=O)NC(CC(=O)O)c2ccccc2)cc1 (configuration not stated),-6.46*,0.0684,-0.561,26.2
CCOc1cc(S(=O)(=O)NCCc2cccc(C)c2)c(OCC)cc1-n1cnnn1,0.0741,0.686,-0.0655,42.5
CCOC(=O)Cc1cc(=O)[nH]c(Nc2nc3ccccc3o2)n1,·,0.138,1.02,11.5
CN1CCN(CCCNC(=O)c2cc3c(-c4ccc(Cl)cc4)nn(C)c3s2)CC1,-2.03*,0.136,-0.883,-69.7
Cc1[nH]c2ccccc2c1-c1nc2ccccc2[nH]1,-2.72*,0.594,-0.157,·
O=C(CN1C(=O)c2ccccc2S1(=O)=O)N1CCN(Cc2ccc3c(c2)OCO3)CC1,0.47,-1.25,-0.181,32.2
CCCNC(=O)NC(=O)COC(=O)c1ccc(OC)c(S(=O)(=O)N2CCCc3ccccc32)c1,1.67,0.00463,-0.00449,·
CN1CCN(S(=O)(=O)c2ccc(NC(=O)c3ccc(Br)s3)cc2)CC1,-3.95*,-0.386,-1.23,·
Brc1ccc(-c2nn3c(-c4ccncc4)nnc3s2)o1,3.15,0.918,-3.14*,·
COc1ccccc1-n1c(=O)[nH]c2c(C(N)=O)nc(-c3cccnc3)nc21,18.3*,-0.00117,0.0405,·
COc1ccc(-c2nnc(SCC(=O)N3CCCC3)o2)cc1OC,0.192,0.506,-0.936,50.8
CCOC(=O)c1c(C)oc2c1c(C(c1cccnc1)N1CCN(C)CC1)c(O)c1ccccc12 (configuration not stated),-0.73,3.37*,-0.00266,·
Cc1ccc2c(CN3CCN(CCO)CC3)cc(=O)oc2c1,0.00813,-0.414,0.245,-20.2
CCOc1cc(NC2CS(=O)(=O)CC2O)c(OCC)cc1NC(=O)c1ccccc1 (configuration not stated),-0.242,-0.403,2.62*,-4.7
CCOc1ccccc1N(CC(=O)N1CCCCCC1)S(C)(=O)=O,-3.82*,0.107,1.37,-10.7
Cc1cc(C)n2c(SCC(=O)NCc3ccco3)nnc2n1,-0.603,-0.338,-1.87,·
CSc1cccc(NC(=O)CN(C)S(=O)(=O)c2ccc(C)cc2)c1,-0.0169,0.0264,0.125,54.3
COc1ccc(C(=O)OCCN2C(=O)c3ccccc3C2=O)cc1,1.21,1.79,0.308,-10.7
SMILES,D1 mod,M1 agonist,M1 antagonist,Htt clearance
COc1ccc(-c2noc(-c3ccccc3-c3ccccc3)n2)cc1OC,0.631,-0.0107,0,·
Clc1ccc(OCc2nc(-c3ccccn3)no2)c(Br)c1,-6.91*,-0.00687,-0.00402,5.8
C=CCc1ccccc1OCC(O)CN1CCN(c2ccccc2F)CC1 (configuration not stated),-4.6*,-0.583,0.125,-25.6
Cc1cccc(-n2c(SCC(=O)Nc3ccc4c(c3)OCO4)nnc2-c2ccoc2C)c1,-3.36*,-0.33,-0.22,24.7
CCn1c(=O)cc(SCC(=O)Nc2ccccc2N2CCN(C)CC2)c2ccccc21,·,-0.0436,-0.0216,·
COc1ccc(S(=O)(=O)N2CCCC(C(=O)O)C2)cc1 (configuration not stated),-2.62*,-0.879,-0.0776,·
C=CCc1ccccc1OCC(O)CN1CCN(c2ccccc2OC)CC1 (configuration not stated),-6.07*,0.684,-0.624,·
COc1ccccc1OCCNC(=O)c1ccccc1C,-0.713,-0.0832,-0.103,-29.2
COc1ccc(CCNC(=O)CSc2nc(N)c(C#N)c(-c3cccs3)c2C#N)cc1OC,0.0876,0.165,0.619,71.8*
CCCCCn1c(=NC(C)=O)c(C#N)cc2c(=O)n3cccc(C)c3nc21,0.81,5.25*,0.0393,·
CCn1c(SCc2c(F)cccc2Cl)nnc1-c1ccco1,·,0.348,0.405,15.1
CCOC(=O)c1ccc(NC(=O)Nc2ccc3c(c2)OCCO3)cc1,-2.4*,-0.399,-0.749,·
